{
  "source": "the supplement of paper PMC3414501",
  "note": "Values without a mark were called inactive. Rule as the data show it: active = 2 or more and inactive = the rest.",
  "data": [
    {"tested_on": "S. cerevisiae BY4741 (wild-type), vegetative growth in YPD", "assay": "growth sensitivity score (doubling time z-score vs DMSO controls); higher = slower growth, strongly negative scores also mark growth inhibition (complete suppression), active = hit call of the paper", "summary_of_the_method": "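Optical density of Saccharomyces cerevisiae cultures in microtiter plates was followed every 15 min for 24 hours after seeding at an OD600 of 0.065. Eight solvent-only wells were run per experiment. Growth sensitivity scores were found by subtracting the solvent-only mean from the compound mean and dividing by the solvent-only standard deviation.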", "values": [
      {"molecule": "Cc1sc(N)c(C(=O)c2cccc(C(F)(F)F)c2)c1C", "note": "(stock concentration (mM, diluted 1:100): 10)", "growth sensitivity score": "9.52 (active)"},
      {"molecule": "O=C(NCCN1CCOCC1)c1ccc(Cl)cc1", "note": "[Moclobemide] (stock concentration (mM, diluted 1:100): 10)", "growth sensitivity score": -0.18},
      {"molecule": "CN1CCN(CCCN2c3ccccc3Sc3ccc(Cl)cc32)CC1", "note": "[Prochlorperazine] (stock concentration (mM, diluted 1:100): 10.4)", "growth sensitivity score": "146 (active)"},
      {"molecule": "Cc1c(OCC(F)(F)F)ccnc1C[S+]([O-])c1nc2ccccc2[nH]1", "note": "(configuration not stated) [Lansoprazole] (stock concentration (mM, diluted 1:100): 10.1)", "growth sensitivity score": 1.37},
      {"molecule": "C[C@H]1COc2c(N3CCN(C)CC3)c(F)cc3c(=O)c(C(=O)O)cn1c23", "note": "[Levofloxacin] (stock concentration (mM, diluted 1:100): 10)", "growth sensitivity score": -0.66},
      {"molecule": "CN(C)[C@@H]1C(O)=C(C(=O)NCN2CCCC2)C(=O)[C@@]2(O)C(O)=C3C(=O)c4c(O)cccc4[C@@](C)(O)[C@H]3C[C@@H]12", "note": "[Rolitetracycline] (stock concentration (mM, diluted 1:100): 10)", "growth sensitivity score": -1.17},
      {"molecule": "Cc1c2oc3c(C)ccc(C(=O)N[C@@H]4C(=O)N[C@H](C(C)C)C(=O)N5CCC[C@H]5C(=O)N(C)CC(=O)N(C)[C@@H](C(C)C)C(=O)O[C@@H]4C)c3nc-2c(C(=O)N[C@@H]2C(=O)N[C@H](C(C)C)C(=O)N3CCC[C@H]3C(=O)N(C)CC(=O)N(C)[C@@H](C(C)C)C(=O)O[C@@H]2C)c(N)c1=O", "note": "[Dactinomycin] (stock concentration (mM, diluted 1:100): 10)", "growth sensitivity score": 1.17}
    ]}
  ]
}
